# Screening results deposited in PubChem by several laboratories.
# Rows were chosen to be rich in hits. Some 4.9% of all compounds tested hit in one or more screens of this group.
# SKKanGAS inh: SKKanGAS growth inhibition; S. pyogenes SKKanGAS, kanamycin growth, BacTiter-Glo, 6 h; inhibition, % at 7.5 µM; actives 1.3% (n = 300,000); AID 1662;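 active means mean replicate score, as percent of positive control median, at least 50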;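 further: strain carries kanamycin resistance gene driven by streptokinase promoter and grows in 40 µg/ml kanamycin; loss of luminescence reflects streptokinase promoter inhibition or plain growth inhibition; 0% = median of DMSO wells and 100% = positive control at its reference dose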
# NALP3 yeast inh: blocks the NALP3 inflammasome reconstituted in yeast | Yeast reconstituted NLRP3/ASC/caspase-1, beta-gal luminescence, 24 h | inhibition, % at 10 µM | actives 0.39% (n = 330,000);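 active means inhibition of 50% or more; inactive means inhibition below 50%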;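 further: plate controls were induced DMSO wells for no effect and uninduced yeast grown without galactose for full effect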
# tim23-1 inh: growth inhibitors of tim23-1 mutant yeast; S. cerevisiae tim23-1 growth, BacTiter-Glo luminescence, 24 h; inhibition, % at 20 µM; actives 1.3% (n = 330,000);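 active means growth inhibition of the mutant yeast at or above 50%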;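 further: temperature-sensitive mutant grown at 25 °C; plate controls were DMSO-treated mutant yeast for no effect and medium wells lacking yeast for full effect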
# NALP1 inh: NALP1 inhibition; S. cerevisiae NALP1/ASC/caspase-1 growth, X-gal OD620, 72 h; actives 0.61% (n = 280,000); inhibition, % at 10 µM; in the data active means inhibition mostly above about 24%, no sharp cut-off; inactive means mostly below about 32%
# tim10-1 inh: growth inhibitors of tim10-1 mutant yeast; S. cerevisiae tim10-1 ts strain growth, BacTiter-Glo, 24 h; inhibition, % at 20 µM; actives 2.2% (n = 330,000);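 active means inhibition of at least 40%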;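 further: mutant grown at 25 °C; 0% = DMSO wells with yeast and 100% = wells holding no yeast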
# TIM10 inh: inhibits growth of TIM10 yeast strain; actives 1.4% (n = 330,000); S. cerevisiae TIM10 strain growth, BacTiter-Glo luminescence, 24 h; inhibition, % at 10 µM;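 active means inhibition of 40% or more at the single tested concentration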;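 further: wild-type TIM10 isogenic control strain grown at permissive 25 °C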
# tim10-1 conf: tim10-1 yeast growth inhibition, confirmed | S. cerevisiae tim10-1 ts strain growth, BacTiter-Glo, 24 h | inhibition, % at 20 µM | actives 56% (n = 7,400) | AID 463213 | shares compounds with tim10-1 inh;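 active means inhibition of yeast growth at or above a set limit in either of two repeat tests at 20 µM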;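 further: tim10-1 mutant grown at permissive 25 °C to find synthetic lethal compounds; 0% = DMSO yeast wells and 100% = medium wells without yeast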
# tim10 confirm: TIM10 yeast growth inhibition, confirmed; actives 63% (n = 4,600); shares compounds with TIM10 inh; inhibition, % at 10 µM; S. cerevisiae tim10 strain growth, BacTiter-Glo luminescence, 24 h;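 active means inhibition of yeast growth at or above a set limit in either of two replicates at 10 µM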;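 further: this counterscreen used the strain with wild-type TIM10; 0% = yeast with DMSO and 100% = medium wells lacking yeast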
# tim23-1 conf: tim23-1 yeast growth inhibition, confirmed | S. cerevisiae tim23-1 growth, BacTiter-Glo luminescence, 24 h | inhibition, % at 20 µM | AID 463218 | actives 83% (n = 4,400) | shares compounds with tim23-1 inh;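 active means inhibition above about 39% in either of two replicate wells at 20 µM, limit read from the data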;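 further: temperature-sensitive tim23-1 mutant grown at 25 °C; 0% = DMSO wells with yeast and 100% = medium wells without yeast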
# An asterisk follows results filed as active; nt = no result shown.
SMILES,SKKanGAS inh,NALP3 yeast inh,tim23-1 inh,NALP1 inh,tim10-1 inh,TIM10 inh,tim10-1 conf,tim10 confirm,tim23-1 conf
CCOCCCNC(=O)c1ccc(OC)c(OC2CCN(C(C)C)CC2)c1,-3,-1,-2,17,-16,0,nt,nt,nt
CC1CCc2c(sc(NC(=O)C3=COCCO3)c2C(N)=O)C1 (configuration not stated),nt,9,21,nt,13,16,nt,nt,nt
Cc1ccc(C(=O)O/N=C(\N)Cc2cccs2)c(Cl)c1,5,25,91*,15,69*,85*,63*,86*,87*
O=C(c1cc(-c2cccs2)nc2ccccc12)N1CCN(CCO)CC1,nt,34,18,nt,10,1,nt,nt,nt
CCOC(=O)c1sc2nc(C)nc(NCc3ccc(Cl)cc3)c2c1C,32,6,28,2,23,-10,nt,nt,nt
Cc1ccc(NC(=O)c2nc(S(=O)(=O)Cc3ccccc3C)ncc2Cl)cc1C,68*,14,68*,-13,42*,-33,-54,nt,60*
Cc1cccc(NC(=O)/C=C/c2ccc([N+](=O)[O-])s2)c1,11,nt,nt,30,nt,nt,nt,nt,nt
Cc1ccc(-c2nc3cccnc3s2)cc1NS(=O)(=O)c1cccs1,26,-37,58*,5,43*,6,32*,nt,53*
C#CCOCCOCCOCCNc1nc(N2CCN(C(=O)CCCCCCCCCCNC(=O)[C@H](CCCCN)n3cc(C)nn3)CC2)nc(N2CCN(C(=O)CCCCCCCCCCNC(=O)[C@H](CCCN=C(N)N)n3cc(C[C@@H](C)CC)nn3)CC2)n1,nt,8,50*,nt,40*,9,13,nt,64*
Cn1c2ccccc2c(=O)c2c(=O)n(C3CCCCCC3)c(C3CCCCC3)nc21,33,nt,nt,45,nt,nt,nt,nt,nt
Cc1ccc2c(c1)-n1c(nc3ccccc3c1=O)C(Cc1ccc(O)cc1)NC2=O (configuration not stated),nt,17,-8,nt,-5,0,nt,nt,nt
CSc1nnc(C)c(/C=C/Nc2ccc(C)cc2)n1,2,14,38,6,37,20,nt,nt,nt
CCCCCCC(NC(=O)Cc1ccc2ccccc2c1)C(=O)O (configuration not stated),nt,nt,21,nt,0,-7,nt,nt,nt
O=C(O)c1ccc(-c2nc(-c3ccccc3)c(-c3cccs3)[nH]2)cc1,13,-40,20,nt,9,20,nt,nt,nt
COc1cc([N+](=O)[O-])cc(/C=C2/SC(=S)N(Cc3ccccc3)C2=O)c1O,41,nt,nt,11,nt,nt,nt,nt,nt
COc1ccc(/C=N/Nc2cc(N3CCCC3)nc(N3CCCC3)n2)cc1,19,14,68*,19,45*,27,18,nt,44*
CCSc1nnc2ccc(-c3ccc(OC)c(OC)c3)nn12,-2,-39,18,-23,28,17,nt,nt,nt
COC(=O)c1ccc(-c2csc(NC(=O)C3=COCCO3)n2)cc1,42,44,27,16,6,-4,nt,nt,nt
CCOC(=O)c1c(C)oc2c1C(=O)c1ccccc1C2=O,nt,-4,79*,5,72*,73*,74*,64*,94*
COc1ccccc1C/C(N)=N/OC(=O)COc1ccc2ccccc2c1,15,18,52*,0,48*,55*,64*,43*,77*
O=C1Nc2ccc(Br)cc2/C1=C/C1CC=CCC1 (configuration not stated),-3,-23,59*,-8,59*,59*,50*,71*,-22
Cc1ccc(C(=O)/C=C/c2c[nH]c3ccccc23)cc1,2,38,80*,20,44*,36,23,nt,44*
Fc1ccc(-n2cc(-c3ccccc3)c3c(=S)nc[nH]c32)cc1,65*,-16,65*,-13,63*,24,13,nt,33
Cc1nc(Nc2cccc(F)c2)c2oc3ccccc3c2n1,-4,7,55*,25,44*,5,29,nt,60*
